Test results reported in ChEMBL document CHEMBL4513216, “Probing the Open Global Health Chemical Diversity Library for Multistage-Active Starting Points for Next-Generation Antimalarials” (ACS Infect Dis, 2020).
The campaign covered roughly 69,000 compounds. About 8,600 (12%) showed an effect of 50% or more. The entries come from a sample that favours strong results as a whole.

tested on: Plasmodium berghei; test: Screen against P. berghei liver stage (PbLuc), transformed with Luciferase, at 10uM; type: functional, HepG2; details: tested at 10 uM

Structure (SMILES)	INHIBITION
O=S(=O)(NCCCn1cncn1)c1ccc2c(c1)CCC2	-58.1%
CC1c2ncc(Cn3cncn3)n2CCN1CC1CCOCC1 (stereo not given)	-8.28%
COCCN1CCOCC2(C1)CN(C(=O)c1conc1C)CCO2 (stereo not given)	53.4%
CC(C)CN1CCc2[nH]cnc2C12CCN(C(=O)c1cncn1C)CC2	33.4%
Cc1csc(N2CCCN(c3cc(C)nc(C)c3C#N)CC2)n1	91.9%
O=C(c1cc(F)cc(F)c1)N1CCC(O)(C(F)(F)F)CC1	25.4%
O=C(NC1CCCN(Cc2c(F)cccc2F)C1)c1cc[nH]n1 (stereo not given)	32.2%
COCCNC(=O)[C@@H]1CC[C@@H]2[C@@H](CCN2Cc2cnn(C)c2)O1	7.11%
Cc1nccn1-c1nccnc1C1CCCN(C2CCCC2)C1 (stereo not given)	59.45%
COc1c(C2CCCN2CC(=O)NCc2ccccn2)c(C)nn1C (stereo not given)	19.6%
Cc1ccc(CN2CCC[C@@H]3CN(C(=O)c4ccco4)C[C@@H]32)s1	-2.25%
CCN1CCCCC1C(=O)N1CCc2onc(-c3ccc(Cl)cc3)c2C1 (stereo not given)	20.2%
CC(O)(CNC(=O)c1cccnc1-n1cccn1)c1cccs1 (stereo not given)	35.4%
CCOc1ccc(Cl)c(C(=O)N2CCCC(N3CCCC3)C2)n1 (stereo not given)	23.3%
CCN(C(=O)c1ccc2nnc(C3CCN(S(C)(=O)=O)C3)n2c1)C(C)C (stereo not given)	33.1%
Cc1ccc(CN(Cc2ccncc2)C2CCN(C)CC2)s1	-6.73%
CC(C)Oc1cccc(F)c1C(C(=O)O)N1CCCC1 (stereo not given)	-41.4%
c1cnc(Nc2ccc(C3CCCCN3Cc3ccncc3)cn2)nc1 (stereo not given)	23.3%

Structure (SMILES)	INHIBITION
Cn1cc(C(=O)OCC(N)=O)c(-c2ccc(F)cc2F)n1	58.6%
CC(C)Cc1ncc2c(n1)CN(c1nc3ccccc3cc1CO)C2	33.9%
O=C(CCN1CCOC1=O)Nc1cnn(-c2ccccc2Cl)c1	13.3%
CCC1CN(C)c2ccccc2CN1C(=O)Nc1cccc(F)c1 (stereo not given)	60.2%
CC(C)[C@H](NS(C)(=O)=O)C(=O)NCc1cc(-c2ccco2)n[nH]1	23.4%
c1cncc(-c2noc(C3CN(Cc4cccs4)C3)n2)c1	22.2%
CCCc1nc(C(=O)N2CCn3nc(C(=O)OC)cc3C2)cs1	9.16%
CSc1ccccc1C(C(=O)O)N1CCN(Cc2ccccn2)CC1 (stereo not given)	33.5%
O=C(C1CCOCC1)N1CCO[C@H]2[C@@H](OCc3ccncc3)CC[C@@H]21	43.3%
O=C([C@H]1CCCO1)N1CCC2(CCCN(CCOc3ccccc3)C2)C1 (stereo not given in full)	12.4%
CN(Cc1ccco1)[C@@H]1CN(Cc2cccs2)C[C@@H]2CCCO[C@@H]21	31.4%
CNC(=O)COC1COC2(CCN(Cc3cccnc3)CC2)C1 (stereo not given)	67.3%
CCNC(=O)Nc1ccc(N2CCC(OC)CC2)c(C(F)(F)F)c1	89.6%
O=C(NC1CCCc2nc(N3CCOCC3)ncc21)C1CCCCC1 (stereo not given)	17.1%
FC(F)(F)C1CCCn2c(CNCc3ccco3)nnc21 (stereo not given)	45.3%
Cc1ccc(C)c(S(=O)(=O)CCN2CCc3c(ncn3C)C2)c1	19.4%
CCN1C[C@@H]2[C@@H](OC)CCN(C(=O)c3cc(C)nn3CC)[C@@H]2C1	84.1%
